# Experimental data: PMC7862700, “An all-to-all approach to the identification of sequence-specific readers for epigenetic DNA modifications on cytosine”
# Key:
# Experiment in all cases: DAPPL (digital affinity profiling via proximity ligation, sequencing); 10 mM Tris-HCl pH 7.5, 50 mM NaCl, 1 mM DTT, 4% glycerol, room temperature, 30 min; GST-TFs on glutathione beads, 16-mer random dsDNA library, 0.1% formaldehyde crosslink after washing; high values mean tight binding
# [1] = molecular target: T1, FLI1 (Homo sapiens, UniProt Q01543 1-452); conditions: protein: recombinant; tags: N-terminal GST; dsDNA, one strand shown
# T1 sequence: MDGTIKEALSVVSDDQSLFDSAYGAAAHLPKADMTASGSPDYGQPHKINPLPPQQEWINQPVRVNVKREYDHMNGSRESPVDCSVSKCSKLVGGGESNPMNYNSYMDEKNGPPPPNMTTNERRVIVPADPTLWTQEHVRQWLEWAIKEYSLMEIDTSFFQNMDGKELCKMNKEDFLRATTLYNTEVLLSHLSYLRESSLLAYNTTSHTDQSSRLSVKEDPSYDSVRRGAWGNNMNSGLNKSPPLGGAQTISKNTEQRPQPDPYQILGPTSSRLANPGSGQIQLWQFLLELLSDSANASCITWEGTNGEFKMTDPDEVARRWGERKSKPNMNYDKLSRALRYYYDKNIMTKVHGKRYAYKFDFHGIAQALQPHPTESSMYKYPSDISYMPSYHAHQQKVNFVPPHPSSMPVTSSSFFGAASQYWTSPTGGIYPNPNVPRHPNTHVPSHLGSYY
# Procedure, shortened: (§1)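 After expression in yeast as GST fusions, human transcription factors were bound to glutathione beads, DNA-barcoded and mixed with a tag-only sample. The pools were incubated with 200 nmole of a 16-mer random double-stranded DNA library in Tris/NaCl/DTT/glycerol buffer (30 min, room temperature), washed and crosslinked with 0.1% formaldehyde. Proximity ligation with BsaI/T4 ligase ran for 1 h at 37 °C, before PCR amplification and sequencing on an Illumina NextSeq500. Binding signal is a hexamer's read frequency for a factor divided by its frequency for the tag-only sample.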
# [2] = molecular target: T2, ELK1 (Homo sapiens, UniProt P19419 1-428); conditions: protein: recombinant; tags: N-terminal GST; dsDNA, one strand shown
# T2 sequence: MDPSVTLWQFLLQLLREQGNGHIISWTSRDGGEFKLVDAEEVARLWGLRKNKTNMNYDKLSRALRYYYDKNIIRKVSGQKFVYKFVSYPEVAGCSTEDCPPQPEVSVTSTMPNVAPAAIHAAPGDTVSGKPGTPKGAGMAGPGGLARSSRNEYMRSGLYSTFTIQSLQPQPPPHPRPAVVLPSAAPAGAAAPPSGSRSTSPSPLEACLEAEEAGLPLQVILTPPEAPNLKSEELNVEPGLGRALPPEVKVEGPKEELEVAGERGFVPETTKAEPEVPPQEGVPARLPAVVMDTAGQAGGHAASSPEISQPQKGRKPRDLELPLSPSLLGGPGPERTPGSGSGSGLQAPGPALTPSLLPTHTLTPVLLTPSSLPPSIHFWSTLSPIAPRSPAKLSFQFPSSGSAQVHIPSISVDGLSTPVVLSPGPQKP
# Procedure, shortened: as §1
# [3] = molecular target: T3, GABPA (Homo sapiens, UniProt Q06546 1-454); conditions: protein: recombinant; tags: N-terminal GST; dsDNA, one strand shown
# T3 sequence: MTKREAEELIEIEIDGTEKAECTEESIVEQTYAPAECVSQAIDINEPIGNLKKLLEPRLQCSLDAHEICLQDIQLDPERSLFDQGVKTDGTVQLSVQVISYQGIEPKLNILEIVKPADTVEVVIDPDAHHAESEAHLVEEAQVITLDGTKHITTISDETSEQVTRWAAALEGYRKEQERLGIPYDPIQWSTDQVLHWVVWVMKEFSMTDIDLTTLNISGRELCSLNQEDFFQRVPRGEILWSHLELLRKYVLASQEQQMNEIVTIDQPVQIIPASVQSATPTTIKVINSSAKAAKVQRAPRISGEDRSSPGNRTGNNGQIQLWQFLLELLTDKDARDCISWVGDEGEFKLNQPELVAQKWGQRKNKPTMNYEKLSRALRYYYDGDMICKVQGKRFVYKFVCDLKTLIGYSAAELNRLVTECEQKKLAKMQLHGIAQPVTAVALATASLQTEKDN
# Procedure, shortened: as §1
# [4] = molecular target: T4, ERG (Homo sapiens, UniProt P11308 1-479); conditions: protein: recombinant; tags: N-terminal GST; dsDNA, one strand shown
# T4 sequence: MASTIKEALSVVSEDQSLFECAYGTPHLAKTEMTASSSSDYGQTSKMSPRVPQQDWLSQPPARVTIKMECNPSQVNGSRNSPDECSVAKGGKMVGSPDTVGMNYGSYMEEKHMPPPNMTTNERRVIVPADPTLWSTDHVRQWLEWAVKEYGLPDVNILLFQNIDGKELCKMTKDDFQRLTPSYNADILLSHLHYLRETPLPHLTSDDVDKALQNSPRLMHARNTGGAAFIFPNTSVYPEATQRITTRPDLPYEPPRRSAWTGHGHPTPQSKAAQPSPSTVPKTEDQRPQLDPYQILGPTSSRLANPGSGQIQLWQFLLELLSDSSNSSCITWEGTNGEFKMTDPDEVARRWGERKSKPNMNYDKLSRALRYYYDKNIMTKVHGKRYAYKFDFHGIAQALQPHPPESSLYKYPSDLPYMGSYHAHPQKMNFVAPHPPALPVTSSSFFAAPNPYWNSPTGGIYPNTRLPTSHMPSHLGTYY
# Procedure, shortened: as §1
# [5] = molecular target: ELF1 (Homo sapiens, UniProt P32519 1-619); conditions: protein: recombinant; tags: N-terminal GST; dsDNA, one strand shown
# ELF1, sequence (P32519 whole entry): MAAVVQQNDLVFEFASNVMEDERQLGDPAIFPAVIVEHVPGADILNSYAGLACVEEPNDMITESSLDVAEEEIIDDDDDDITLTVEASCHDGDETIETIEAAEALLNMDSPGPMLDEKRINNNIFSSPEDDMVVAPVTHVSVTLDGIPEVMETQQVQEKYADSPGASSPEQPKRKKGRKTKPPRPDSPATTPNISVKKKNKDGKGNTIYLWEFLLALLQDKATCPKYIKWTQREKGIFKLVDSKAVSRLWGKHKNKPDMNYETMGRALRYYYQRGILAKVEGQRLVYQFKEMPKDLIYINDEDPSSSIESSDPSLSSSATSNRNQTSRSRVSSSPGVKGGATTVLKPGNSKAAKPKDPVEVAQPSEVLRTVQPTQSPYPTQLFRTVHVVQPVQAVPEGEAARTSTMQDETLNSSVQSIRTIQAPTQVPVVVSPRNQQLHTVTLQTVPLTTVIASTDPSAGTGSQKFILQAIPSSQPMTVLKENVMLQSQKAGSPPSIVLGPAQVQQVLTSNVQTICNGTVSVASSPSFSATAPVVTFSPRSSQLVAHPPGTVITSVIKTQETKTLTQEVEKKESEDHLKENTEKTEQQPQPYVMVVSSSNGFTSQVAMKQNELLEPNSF
# Procedure, shortened: as §1
# [6] = molecular target: T5, EHF (Homo sapiens, UniProt Q9NZC4 1-300); conditions: protein: recombinant; tags: N-terminal GST; dsDNA, one strand shown
# T5 sequence: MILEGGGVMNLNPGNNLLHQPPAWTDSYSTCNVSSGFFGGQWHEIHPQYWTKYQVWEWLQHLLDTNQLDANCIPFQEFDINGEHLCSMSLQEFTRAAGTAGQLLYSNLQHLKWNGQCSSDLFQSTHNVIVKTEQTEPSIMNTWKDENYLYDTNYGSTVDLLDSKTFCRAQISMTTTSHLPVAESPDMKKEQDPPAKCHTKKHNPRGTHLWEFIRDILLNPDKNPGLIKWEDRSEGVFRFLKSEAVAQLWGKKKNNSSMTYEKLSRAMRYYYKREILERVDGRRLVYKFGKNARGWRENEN
# Procedure, shortened: as §1
# [7] = molecular target: SPI1 (Homo sapiens, UniProt P17947 1-270); conditions: protein: recombinant; tags: N-terminal GST; dsDNA, one strand shown
# Procedure, shortened: as §1
# [8] = molecular target: SPIB (Homo sapiens, UniProt Q01892 1-262); conditions: protein: recombinant; tags: N-terminal GST; dsDNA, one strand shown
# SPIB, sequence (Q01892 whole entry): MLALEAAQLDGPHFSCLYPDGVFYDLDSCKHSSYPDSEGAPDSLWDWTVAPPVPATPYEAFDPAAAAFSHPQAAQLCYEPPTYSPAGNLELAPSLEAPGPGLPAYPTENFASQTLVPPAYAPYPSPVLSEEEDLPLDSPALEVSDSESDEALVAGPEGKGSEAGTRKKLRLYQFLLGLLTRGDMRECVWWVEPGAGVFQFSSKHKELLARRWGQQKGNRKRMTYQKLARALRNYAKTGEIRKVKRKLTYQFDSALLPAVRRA
# Procedure, shortened: as §1
# [9] = molecular target: T6, ELK3 (Homo sapiens, UniProt P41970 1-407); conditions: protein: recombinant; tags: N-terminal GST; dsDNA, one strand shown
# T6 sequence: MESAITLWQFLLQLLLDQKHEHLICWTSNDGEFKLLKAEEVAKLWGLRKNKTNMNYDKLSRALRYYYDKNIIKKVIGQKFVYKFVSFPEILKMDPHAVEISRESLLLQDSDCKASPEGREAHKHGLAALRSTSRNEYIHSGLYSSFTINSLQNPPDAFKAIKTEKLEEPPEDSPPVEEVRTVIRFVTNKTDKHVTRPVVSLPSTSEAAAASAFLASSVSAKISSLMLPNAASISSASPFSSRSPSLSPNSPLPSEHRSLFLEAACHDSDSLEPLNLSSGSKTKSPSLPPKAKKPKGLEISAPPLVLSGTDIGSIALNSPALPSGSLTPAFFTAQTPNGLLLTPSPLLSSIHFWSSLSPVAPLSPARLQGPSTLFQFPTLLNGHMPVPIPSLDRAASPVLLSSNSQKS
# Procedure, shortened: as §1
# [10] = molecular target: T7, FEV (Homo sapiens, UniProt Q99581 1-238); conditions: protein: recombinant; tags: N-terminal GST; dsDNA, one strand shown
# T7 sequence: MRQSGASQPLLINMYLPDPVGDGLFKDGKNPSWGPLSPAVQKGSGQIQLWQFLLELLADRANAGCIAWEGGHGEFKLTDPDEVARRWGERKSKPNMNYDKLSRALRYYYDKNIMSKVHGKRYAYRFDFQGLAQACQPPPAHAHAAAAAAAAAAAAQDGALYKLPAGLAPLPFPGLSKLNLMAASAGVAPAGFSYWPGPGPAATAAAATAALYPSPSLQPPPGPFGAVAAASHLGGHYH
# Procedure, shortened: as §1
# [11] = molecular target: ETV5 (Homo sapiens, UniProt P41161 1-510); conditions: protein: recombinant; tags: N-terminal GST; dsDNA, one strand shown
# ETV5, sequence (P41161 whole entry): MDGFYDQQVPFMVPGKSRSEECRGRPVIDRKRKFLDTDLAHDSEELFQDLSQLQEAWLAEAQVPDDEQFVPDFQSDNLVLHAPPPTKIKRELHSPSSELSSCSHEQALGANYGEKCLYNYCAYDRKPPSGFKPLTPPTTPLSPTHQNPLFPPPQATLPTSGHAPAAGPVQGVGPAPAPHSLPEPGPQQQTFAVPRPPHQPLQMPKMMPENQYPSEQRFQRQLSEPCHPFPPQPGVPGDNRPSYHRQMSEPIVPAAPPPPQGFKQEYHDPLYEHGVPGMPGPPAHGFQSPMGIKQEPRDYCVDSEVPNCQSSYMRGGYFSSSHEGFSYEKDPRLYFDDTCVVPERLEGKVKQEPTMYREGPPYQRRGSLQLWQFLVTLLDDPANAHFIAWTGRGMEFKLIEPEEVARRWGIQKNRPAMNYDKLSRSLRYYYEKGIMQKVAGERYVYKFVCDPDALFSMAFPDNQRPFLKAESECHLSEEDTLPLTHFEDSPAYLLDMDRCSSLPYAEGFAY
# Procedure, shortened: as §1
# [12] = molecular target: HSF1 (Homo sapiens, UniProt Q00613 1-529); conditions: protein: recombinant; tags: N-terminal GST; chain copies: 3; dsDNA, one strand shown
# HSF1, sequence (Q00613 whole entry): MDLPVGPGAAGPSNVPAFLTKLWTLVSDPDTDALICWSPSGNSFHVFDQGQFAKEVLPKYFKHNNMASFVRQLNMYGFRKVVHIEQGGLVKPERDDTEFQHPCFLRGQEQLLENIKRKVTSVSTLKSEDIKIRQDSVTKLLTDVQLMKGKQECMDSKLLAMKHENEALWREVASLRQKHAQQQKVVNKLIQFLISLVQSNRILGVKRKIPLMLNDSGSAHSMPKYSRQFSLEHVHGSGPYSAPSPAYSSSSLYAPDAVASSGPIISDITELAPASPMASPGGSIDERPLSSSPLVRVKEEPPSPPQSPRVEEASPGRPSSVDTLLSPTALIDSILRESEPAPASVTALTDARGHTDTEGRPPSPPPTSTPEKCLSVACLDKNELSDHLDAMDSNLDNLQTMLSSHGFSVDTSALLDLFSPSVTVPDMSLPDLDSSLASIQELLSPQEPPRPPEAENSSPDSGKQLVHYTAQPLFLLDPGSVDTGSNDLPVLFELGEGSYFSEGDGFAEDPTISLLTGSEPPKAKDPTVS
# Procedure, shortened: as §1
# [13] = molecular target: T8, SPIC (Homo sapiens, UniProt Q8N5J4 1-248); conditions: protein: recombinant; tags: N-terminal GST; dsDNA, one strand shown
# T8 sequence: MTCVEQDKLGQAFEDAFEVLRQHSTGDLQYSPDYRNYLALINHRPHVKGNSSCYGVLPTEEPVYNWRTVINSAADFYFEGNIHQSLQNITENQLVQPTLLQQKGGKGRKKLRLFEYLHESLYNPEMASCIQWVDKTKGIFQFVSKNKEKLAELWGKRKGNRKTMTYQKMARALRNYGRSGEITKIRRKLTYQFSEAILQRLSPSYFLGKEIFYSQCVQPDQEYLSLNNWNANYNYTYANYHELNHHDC
# Procedure, shortened: as §1
# [14] = molecular target: ELF4 (Homo sapiens, UniProt Q99607 1-663); conditions: protein: recombinant; tags: N-terminal GST; dsDNA, one strand shown
# ELF4, sequence (Q99607 whole entry): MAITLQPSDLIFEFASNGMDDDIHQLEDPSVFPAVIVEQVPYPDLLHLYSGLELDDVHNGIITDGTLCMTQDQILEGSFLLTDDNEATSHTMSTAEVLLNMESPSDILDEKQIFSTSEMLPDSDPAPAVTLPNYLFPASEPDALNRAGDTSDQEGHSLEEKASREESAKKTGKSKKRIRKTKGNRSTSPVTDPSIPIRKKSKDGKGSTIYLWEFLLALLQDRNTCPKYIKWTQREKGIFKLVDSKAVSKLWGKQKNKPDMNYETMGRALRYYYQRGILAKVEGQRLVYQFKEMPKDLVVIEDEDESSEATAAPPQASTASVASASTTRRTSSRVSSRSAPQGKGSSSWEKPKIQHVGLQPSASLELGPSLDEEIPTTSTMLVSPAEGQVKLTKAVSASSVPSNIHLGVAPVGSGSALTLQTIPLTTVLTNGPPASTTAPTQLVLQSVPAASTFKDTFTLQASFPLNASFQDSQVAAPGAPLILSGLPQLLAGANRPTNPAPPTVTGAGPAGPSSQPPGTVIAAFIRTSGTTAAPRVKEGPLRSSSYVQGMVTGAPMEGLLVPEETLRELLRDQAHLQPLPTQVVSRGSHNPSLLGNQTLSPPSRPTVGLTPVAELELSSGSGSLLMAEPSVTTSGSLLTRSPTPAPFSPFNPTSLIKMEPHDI
# Procedure, shortened: as §1
# [15] = molecular target: T9, ELK4 (Homo sapiens, UniProt P28324-2 1-405); conditions: protein: recombinant; tags: N-terminal GST; dsDNA, one strand shown
# T9 sequence: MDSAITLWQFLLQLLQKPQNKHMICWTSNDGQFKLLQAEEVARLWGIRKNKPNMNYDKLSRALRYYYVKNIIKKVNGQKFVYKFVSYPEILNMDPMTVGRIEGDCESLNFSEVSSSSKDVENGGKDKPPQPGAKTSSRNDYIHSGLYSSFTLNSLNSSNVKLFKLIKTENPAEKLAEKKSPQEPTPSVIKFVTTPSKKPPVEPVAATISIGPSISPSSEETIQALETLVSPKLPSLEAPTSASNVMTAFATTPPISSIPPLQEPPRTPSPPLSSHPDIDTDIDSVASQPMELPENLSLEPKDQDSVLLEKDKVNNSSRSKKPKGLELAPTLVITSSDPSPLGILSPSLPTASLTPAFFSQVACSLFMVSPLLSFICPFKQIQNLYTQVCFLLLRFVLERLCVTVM
# Procedure, shortened: as §1
# [16] = molecular target: T10, ETV2 (Homo sapiens, UniProt O00321 1-342); conditions: protein: recombinant; tags: N-terminal GST; dsDNA, one strand shown
# T10 sequence: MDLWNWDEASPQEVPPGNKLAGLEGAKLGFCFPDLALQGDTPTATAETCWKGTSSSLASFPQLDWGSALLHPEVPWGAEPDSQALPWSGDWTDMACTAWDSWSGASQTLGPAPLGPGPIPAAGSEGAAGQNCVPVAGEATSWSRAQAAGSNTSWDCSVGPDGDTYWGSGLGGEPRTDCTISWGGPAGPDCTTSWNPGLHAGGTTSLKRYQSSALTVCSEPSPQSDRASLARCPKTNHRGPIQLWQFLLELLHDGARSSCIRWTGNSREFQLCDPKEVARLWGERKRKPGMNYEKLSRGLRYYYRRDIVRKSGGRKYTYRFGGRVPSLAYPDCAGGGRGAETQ
# Procedure, shortened: as §1
# [17] = molecular target: T11, ELF3 (Homo sapiens, UniProt P78545 1-371); conditions: protein: recombinant; tags: N-terminal GST; dsDNA, one strand shown
# T11 sequence: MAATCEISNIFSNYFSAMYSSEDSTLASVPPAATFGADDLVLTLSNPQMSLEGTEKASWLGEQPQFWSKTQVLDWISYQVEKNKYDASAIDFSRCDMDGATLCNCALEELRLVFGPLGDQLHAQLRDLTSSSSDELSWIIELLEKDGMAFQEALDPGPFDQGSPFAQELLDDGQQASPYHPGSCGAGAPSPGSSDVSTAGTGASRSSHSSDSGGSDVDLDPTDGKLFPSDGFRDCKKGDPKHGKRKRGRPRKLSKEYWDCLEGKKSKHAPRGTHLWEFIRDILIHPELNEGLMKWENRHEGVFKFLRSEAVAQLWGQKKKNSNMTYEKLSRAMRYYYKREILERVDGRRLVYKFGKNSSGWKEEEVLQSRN
# Procedure, shortened: as §1
# [18] = molecular target: CRX (Homo sapiens, UniProt O43186 1-299); conditions: protein: recombinant; tags: N-terminal GST; dsDNA, one strand shown
# CRX, sequence (O43186 whole entry): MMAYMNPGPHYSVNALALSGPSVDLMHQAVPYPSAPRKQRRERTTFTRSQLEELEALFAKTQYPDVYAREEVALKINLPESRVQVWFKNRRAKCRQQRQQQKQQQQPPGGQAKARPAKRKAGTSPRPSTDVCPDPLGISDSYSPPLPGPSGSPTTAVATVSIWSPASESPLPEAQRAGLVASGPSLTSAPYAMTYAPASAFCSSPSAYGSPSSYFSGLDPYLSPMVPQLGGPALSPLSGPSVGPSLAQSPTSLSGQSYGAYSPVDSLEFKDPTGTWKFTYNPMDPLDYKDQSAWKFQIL
# Procedure, shortened: as §1
# [19] = molecular target: ETV1 (Homo sapiens, UniProt P50549 1-477); conditions: protein: recombinant; tags: N-terminal GST; dsDNA, one strand shown
# ETV1, sequence (P50549 whole entry): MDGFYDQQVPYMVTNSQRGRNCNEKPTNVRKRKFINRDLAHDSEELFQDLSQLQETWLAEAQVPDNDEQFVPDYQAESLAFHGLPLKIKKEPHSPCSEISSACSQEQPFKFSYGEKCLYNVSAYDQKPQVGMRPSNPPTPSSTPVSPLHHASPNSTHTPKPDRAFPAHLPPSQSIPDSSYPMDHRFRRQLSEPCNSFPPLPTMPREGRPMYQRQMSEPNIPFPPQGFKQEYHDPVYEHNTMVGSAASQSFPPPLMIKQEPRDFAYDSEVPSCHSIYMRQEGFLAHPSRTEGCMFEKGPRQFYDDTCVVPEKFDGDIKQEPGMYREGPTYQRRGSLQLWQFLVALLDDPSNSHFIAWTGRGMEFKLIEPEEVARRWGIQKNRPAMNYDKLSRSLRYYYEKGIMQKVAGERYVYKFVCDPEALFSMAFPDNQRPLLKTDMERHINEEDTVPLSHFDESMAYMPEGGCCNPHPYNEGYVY
# Procedure, shortened: as §1
sequence,measurement,setting,value
GTAATT,binding signal,[1],"1.23 fold enrichment (6-mer frequency, TF over GST control)"
same,binding signal,[2],"1.1 fold enrichment (6-mer frequency, TF over GST control)"
same,binding signal,[3],"1.19 fold enrichment (6-mer frequency, TF over GST control)"
same,binding signal,[4],"1.19 fold enrichment (6-mer frequency, TF over GST control)"
same,binding signal,[5],"1.22 fold enrichment (6-mer frequency, TF over GST control)"
same,binding signal,[6],"1.21 fold enrichment (6-mer frequency, TF over GST control)"
same,binding signal,[7],"1.25 fold enrichment (6-mer frequency, TF over GST control)"
same,binding signal,[8],"1.23 fold enrichment (6-mer frequency, TF over GST control)"
same,binding signal,[9],"1.29 fold enrichment (6-mer frequency, TF over GST control)"
same,binding signal,[10],"1.16 fold enrichment (6-mer frequency, TF over GST control)"
same,binding signal,[11],"1.23 fold enrichment (6-mer frequency, TF over GST control)"
same,binding signal,[12],"1.36 fold enrichment (6-mer frequency, TF over GST control)"
same,binding signal,[13],"1.21 fold enrichment (6-mer frequency, TF over GST control)"
same,binding signal,[14],"1.22 fold enrichment (6-mer frequency, TF over GST control)"
same,binding signal,[15],"1.11 fold enrichment (6-mer frequency, TF over GST control)"
same,binding signal,[16],"1.31 fold enrichment (6-mer frequency, TF over GST control)"
same,binding signal,[17],"1.19 fold enrichment (6-mer frequency, TF over GST control)"
same,binding signal,[18],"1.59 fold enrichment (6-mer frequency, TF over GST control)"
same,binding signal,[19],"1.3 fold enrichment (6-mer frequency, TF over GST control)"
